Screens as filed in PubChem BioAssay.
A selection: hits, their analogues and other compounds. The true share with any hit is near 5.7%.
KB-3-1 cytotox: KB-3-1 parental cell cytotoxicity; hit rate 1.4% among 400,000; KB-3-1 viability, CellTiter-Glo ATP luminescence, 72 h; AID 1347075; Potency, µM (top dose mostly 46.1 µM), usual class: cytotoxic; also: potency is read from the fitted curve at half-maximal effect; nearly all actives have a fitted effect of over 60% in size
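Cytotoxicity in the drug-sensitive parental line KB-3-1 was scored as loss of CellTiter-Glo luminescence following 72 h incubation with compound. Values come from curve fitting of normalized concentration-response data.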
PI4K2A inh: inhibitors of human PI4K2A; Q9BTU6; AID 1346378; hit rate 0.13% among 420,000; activity change, negative = inhibition, % at 76.9 µM; purified PI4K2A, ADP-Glo luminescence, 1 h; active compounds read low; in the data active = activity change below about -50%; inconclusive = mostly about -30% to -49%;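 also: -100% = wells without enzyme as full effect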
Target sequence (Q9BTU6 whole entry, looked up): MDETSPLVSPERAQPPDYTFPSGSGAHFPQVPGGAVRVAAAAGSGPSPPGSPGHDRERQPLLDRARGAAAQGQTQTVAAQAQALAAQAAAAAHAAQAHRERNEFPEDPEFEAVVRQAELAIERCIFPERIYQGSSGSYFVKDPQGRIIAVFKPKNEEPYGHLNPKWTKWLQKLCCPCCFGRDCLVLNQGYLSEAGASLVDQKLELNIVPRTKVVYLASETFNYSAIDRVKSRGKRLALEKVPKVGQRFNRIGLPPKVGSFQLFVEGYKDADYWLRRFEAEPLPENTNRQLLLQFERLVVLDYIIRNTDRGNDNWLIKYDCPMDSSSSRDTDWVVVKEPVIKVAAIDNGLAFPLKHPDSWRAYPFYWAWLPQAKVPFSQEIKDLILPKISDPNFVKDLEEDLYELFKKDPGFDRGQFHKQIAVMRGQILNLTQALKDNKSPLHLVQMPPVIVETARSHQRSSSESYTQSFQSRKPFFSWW
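In this quantitative HTS, ADP production by PI4K2A was quantified luminescently after 1 h at ambient temperature; 100 microM adenosine served as plate-quality control.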
A549 tox: kills or reduces viability of A549 cells in Nrf2 counter-screen | A549 ARE-Fluc cells, CellTiter-Fluor viability, 18-24 h | Potency, µM (doses to about 46 µM), for the others: top-dose activity change, negative = cytotoxicity, actives largely listed as inhibitors | hit rate 0.16% among 390,000; also: potency is read from the fitted curve at half-maximal effect
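A549 ARE_Fluc cells in 5% FBS OPTI-MEM were exposed to compounds in concentration-response for 18-24 h at 37 deg C. Viability was read by CellTiter-Fluor fluorescence (Ex 405/Em 525) after 30 min, before the luciferase read.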
Giardia kill: Giardia lamblia killing; hit rate 0.15% among 340,000; activity change, % at 7.66 µM, hits read low; Giardia lamblia trophozoite viability; in the data active = activity change below about -80%; inconclusive = between about -30% and that limit;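 also: parasites exposed to compound for two days anaerobically before the ATP read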
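Compounds were tested on trophozoites seeded at 100 cells/well and held 48 hrs at 37 deg C anaerobically. An ATP-based luminescent kit measured the remaining live cells.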
Nrf2 block: Nrf2 pathway inhibition. A549 ARE-Fluc reporter, luciferase luminescence, 18-24 h. Potency, µM (doses to about 46 µM), inactives show at the highest dose activity change, negative = inhibition, actives largely listed as inhibitors. hit rate 2.1% among 360,000; also: potency is read from the fitted curve at half-maximal effect; nearly all actives have a fitted effect of over 60% in size
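Cells were seeded and rested 2 h, then exposed to compounds for 18-24 h. CellTiter-Fluor was read first as a viability measure. BugLite was added 15 min before the final luminescent read of ARE-luciferase activity in A549 cells.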
KB-V1 cytotox: KB-V1 MDR subline cytotoxicity; KB-V1 MDR cells viability, CellTiter-Glo, 72 h; Potency, µM (top dose mostly 46.1 µM), actives largely listed as cytotoxic; hit rate 3.4% among 400,000; AID 1347076; also: potency is read from the fitted curve at half-maximal effect; nearly all actives have a fitted effect of over 60% in size
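Cytotoxicity via CellTiter-Glo luminescence after 72 h compound exposure at 37 degrees C. Cells: drug-selected KB-V1 line, DMEM phenol-red free plus 10% FBS. Compounds tested at multiple concentrations; normalized data fitted to concentration-effect curves.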
An asterisk follows results filed as active; i = inactive; ? = inconclusive; · = no result given. Unless noted, calls follow the shape of the dose curve; as a rule, active = well fitted curve in the direction sought with a large enough effect; inconclusive = small, poorly fitted or top-dose-only effect, or another doubt; inactive = no such curve, though single readings can be large; an effect the other way counts as inactive or inconclusive. Unless noted, % is scaled to controls: 0 for no effect and ±100 for the full control effect.

SMILES	KB-3-1 cytotox	PI4K2A inh	A549 tox	Giardia kill	Nrf2 block	KB-V1 cytotox
CC(=O)c1ccc(NC(=O)CSc2nc3[nH]c(=O)cc(O)c3s2)cc1	i	-3.7	7.4%	-14.7	-2.5%	i
O=C1C(N2CCOCC2)=C(n2nnc3ccccc32)C(=O)c2ccccc21	i	-16.0	23.1µM*	-21.2	23.1µM*	4.11µM*
COCCCNc1oc(-c2cccs2)nc1S(=O)(=O)c1ccc(C)cc1	i	3.9	-0.2%	-3.7	-4.2%	14.6µM*
CN(C)/C(CN1CCN(C=O)CC1)=C1\N=C(c2ccccc2)OC1=O	i	-5.7	2.3%	0.5	23.1µM*	i
COc1ccc(OC)c(C2=Nn3c(nnc3-c3ccccc3C)SC2)c1	·	·	-0.9%	·	-21.7%	·
COc1cc2c(N3CCN(C(=O)Nc4ccc(OC(C)C)cc4)CC3)ncnc2cc1OCCCN1CCCCC1	·	-3.7	·	·	·	·
CN(C)c1ccc(N=Nc2ccccc2C(=O)OCC(=O)NC2CCCC2)cc1	i	-6.0	-22.1%	?	?	?
CCN(c1ccccc1)S(=O)(=O)c1ccc(C(=O)Nc2c(C)n(C)n(-c3ccccc3)c2=O)cc1	i	1.2	4.2%	-5.0	-1.3%	i
COc1ccc(C(CNC(=O)c2cccc(S(=O)(=O)NCc3ccccc3)c2)N2CCOCC2)cc1 (centres undefined)	i	0.2	3.9%	9.4	8.2%	18.4µM*
COc1ccc(OC)c(-c2cc(C(=O)Nc3c(C)n(C)n(-c4ccccc4)c3=O)no2)c1	i	-5.4	?	-10.7	-5.5%	23.1µM*
COc1cc2c(cc1OC)CN(S(=O)(=O)c1cccs1)CC2	i	-2.8	-0.8%	1.9	20.6%	18.4µM*
O=C(c1ccco1)N1CCC(n2nnc3ccccc32)CC1	i	1.1	?	-7.0	?	13µM*
Cc1sc2nc(CSc3ccccc3)nc(N3CCN(C)CC3)c2c1C	?	-3.3	?	15.4	5.1%	i
CCCN(CCC)c1cc(C)nc2nc(-c3ccc(Cl)cc3)nn12	i	-3.0	0.1%	·	13.2%	i
CC1=C(c2ccc(C)c(C)c2)S(=O)(=O)N=C1N1CCC(C(=O)NCCc2ccc(Cl)cc2)CC1	·	3.0	-15.4%	·	-26.9%	·
O=C(NC1CCCCN(Cc2cccc(Cl)c2)C1=O)c1cccc2nsnc12 (centres undefined)	·	-6.7	·	·	·	·
COc1ccc(Cl)cc1C(=O)NCC(c1ccco1)N1CCCC1 (centres undefined)	i	-1.5	1.1%	-9.2	1.9%	9.2µM*
CCCOc1ccc2cc(-c3ccccn3)c(=O)oc2c1	?	-61.0*	8.5%	?	?	?
CCCN1CCN(C(=O)C2CCN(S(=O)(=O)c3c(C)noc3/C=C/c3ccc(C)cc3)CC2)CC1	25.9µM*	3.7	-9.2%	7.5	2.9%	?
O=C(O)Cn1nc2c3c(cccc3c1=O)-c1ccccc1-2	i	1.2	-1.3%	1.6	-22.2%	i
CC(NC(=O)Cc1ccc(NS(=O)(=O)c2cccc(C(F)(F)F)c2)cc1)c1ccccn1 (centres undefined)	?	5.2	3.4%	-26.7	-22.9%	20.6µM*
O=S(=O)(c1ccc2c(c1)OCCO2)N1CCN(S(=O)(=O)c2ccccc2OC(F)(F)F)CC1	·	·	-0.2%	·	-5.5%	·
COc1ccc(C(=O)c2[nH]c(N)c(C(=O)c3ccccc3)c2-c2ccc(OC)c(OC)c2)cc1	·	4.8	·	·	·	·
O=C(CSc1nc2ccc(Cl)cc2[nH]1)NCCc1ccccc1	i	1.6	-2.9%	-7.5	?	16.4µM*
COc1ccc(NC(=O)C2COc3ccccc3O2)cc1S(=O)(=O)N1CCOCC1 (centres undefined)	i	5.4	1.9%	1.0	4.4%	13µM*
SMILES	KB-3-1 cytotox	PI4K2A inh	A549 tox	Giardia kill	Nrf2 block	KB-V1 cytotox
COc1ccc(N2CCN(C(=O)CCc3ccc(S(=O)(=O)NCC(C)C)cc3)CC2)cc1	?	9.6	-23.8%	0.3	25.9µM*	?
Cc1cc2nc(-c3ccc(SCc4ccc(C(=O)O)cc4)nc3)[nH]c2cc1C	?	0.2	-21.3%	10.5	?	i
O=C(Nc1ccccc1Oc1ccccc1)c1cccc([N+](=O)[O-])c1	i	-0.3	2.0%	4.7	22.4%	18.4µM*
Cc1ccccc1OCCOC(=O)c1cc(S(=O)(=O)N2CCCCC2)ccc1N1CCOCC1	?	-1.4	-6.3%	12.2	16.4µM*	i
O=C(CCl)N(C1CCCC1)C1CCS(=O)(=O)C1 (centres undefined)	?	-2.7	-9.1%	-6.1	20.6µM*	i
CC(CNC(=O)c1cc(COc2ccc3ncccc3c2)on1)c1ccccc1 (centres undefined)	·	5.4	-15.9%	10.8	14.6µM*	·
O=C(CSc1nnc(-c2cccnc2)n1-c1ccccc1)Nc1ccc2c(c1)OCCO2	·	5.6	·	·	·	·
COc1ccc(NC(=O)Nc2ccc(F)cc2F)cc1	i	2.5	6.8%	-1.8	?	i
Cn1c(NCc2ccccc2)nc2c1c(=O)n(Cc1ccc(Br)cc1)c(=O)n2C	i	2.5	-12.3%	-17.0	14.6µM*	i
Cc1cc(-c2cccs2)c2c(N)c(C(=O)c3ccc4c(c3)OCO4)sc2n1	?	2.1	?	-2.4	?	6.51µM*
CCOC(=O)C1=C(O)CSC1=Nc1cccc2ccccc12	i	2.2	9.3%	44.2	-17.8%	23.1µM*
CCCN1C(=O)C(=O)c2cc(C)ccc21	6.51µM*	10.8	1.2%	7.5	8.3%	8.2µM*
CN1CCN(S(=O)(=O)c2ccc(NC(=O)c3ccc(Br)o3)cc2)CC1	i	1.4	4.9%	-0.5	3.9%	9.2µM*
O=S1(=O)c2ccc(Br)cc2OC[C@@H](Cc2ccccc2)N1Cc1cn(CCC2OCCO2)nn1	·	3.3	·	·	·	·
COc1ccc(C(=O)NCC(c2cccnc2)N2CCN(c3ccccc3)CC2)cc1OC (centres undefined)	5.17µM*	-4.5	33.3%	8.0	?	i
Cc1c(CCC(=O)O)c(=O)oc2cc(OCc3ccccc3Br)ccc12	i	0.7	-5.8%	-22.9	20.6µM*	i
CN(CCCOC(=O)c1occ2ccccc12)C1CN(Cc2cn(Cc3ccccc3Cl)nn2)S(=O)(=O)C1 (centres undefined)	·	0.1	·	·	·	·
O=C(c1ccc2c(c1)OCO2)N1CCC(Oc2cccnc2)CC1	·	0.0	·	·	·	·
Cc1c(C(=O)Nc2ccc(Oc3ccccc3)cc2)sc2nc3n(c(=O)c12)CCC3	i	7.1	-20.1%	-1.4	?	i
O=C(NCc1cccs1)C1CCN(c2nc3ccccc3o2)CC1	i	1.0	0.2%	6.7	-17.7%	i
NS(=O)(=O)c1ccc(N/N=C/c2cn(-c3ccccc3)nc2-c2cccs2)cc1	?	-1.4	-4.9%	-8.7	0.0%	?
O=S(=O)(C/C(=C/CO)S(=O)(=O)c1ccccc1)c1ccccc1	?	-3.3	16.4µM*	7.8	?	?
CCN(c1ccccc1)S(=O)(=O)c1ccc(Cl)nc1	i	10.8	-0.7%	12.5	18.7%	i
